Source: PubChem (National Center for Advancing Translational Sciences (NCATS))
Shown are actives, neighbours in structure and some others; about 8.3% of the full set was active somewhere.
RORgamma inh: blocks mouse ROR gamma transcriptional activity. P51450. Drosophila S2 Gal4-RORgamma UAS-luciferase reporter, 20 h. Potency, µM (top dose mostly 53.6 µM), inactives show at the highest dose activity change, negative = inhibition, most hits filed as inhibitors. 310,000 tested, 5.4% active; further: potency means the concentration at half of the fitted maximal effect; on the % scale 0 is the no-effect control and ±100 the full control effect; nearly all actives have a fitted effect of over 60% in size
Target sequence (P51450 whole entry, looked up, the tested form may be a part): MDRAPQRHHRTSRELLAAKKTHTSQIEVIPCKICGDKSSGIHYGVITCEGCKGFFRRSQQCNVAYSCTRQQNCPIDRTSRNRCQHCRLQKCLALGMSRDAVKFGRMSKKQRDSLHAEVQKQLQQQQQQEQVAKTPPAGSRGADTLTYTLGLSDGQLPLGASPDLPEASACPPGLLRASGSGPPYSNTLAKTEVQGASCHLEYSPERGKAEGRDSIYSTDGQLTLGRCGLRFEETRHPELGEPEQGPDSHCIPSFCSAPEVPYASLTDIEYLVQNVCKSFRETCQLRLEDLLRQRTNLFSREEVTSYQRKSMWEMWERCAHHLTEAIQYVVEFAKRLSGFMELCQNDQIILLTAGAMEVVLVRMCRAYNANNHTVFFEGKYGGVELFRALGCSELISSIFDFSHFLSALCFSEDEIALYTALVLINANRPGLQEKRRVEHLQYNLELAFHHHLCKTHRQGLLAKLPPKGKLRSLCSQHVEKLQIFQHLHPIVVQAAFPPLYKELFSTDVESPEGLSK
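Luminescence from a UAS-regulated Photinus luciferase reporter in stably transfected Drosophila Schneider cells is measured; decreased signal marks ROR gamma inhibition. Fusion expression is induced by 700 uM copper sulfate for 20 hr.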
Giardia kill: kills Giardia lamblia; Giardia lamblia trophozoite viability; activity change, % at 7.66 µM, hits read low; 340,000 tested, 0.15% active; in the data active means activity change below about -80%; inconclusive means between about -30% and that limit;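 further: parasites exposed to compound for two days anaerobically before the ATP read; on the % scale 0 is the no-effect control and ±100 the full control effect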
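Viability, read as ATP luminescence: trophozoites at 100 cells/well, compound added, 48 hrs anaerobic at 37 deg C, then 15-30 min room-temperature development before reading.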
VP16 counter: counter-screen for ROR gamma inhibitors: Gal4-VP16 reporter; Drosophila S2 Gal4-VP16 UAS-luciferase, luminescence, 20 h; Potency, µM (doses to about 53.6 µM), without a hit: at the highest dose activity, negative = inhibition, hits mostly inhibitors; 310,000 tested, 3.5% active; AID 2546;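 further: Gal4-VP16 expression switched on by copper sulfate through the metallothionein promoter; potency means the concentration at half of the fitted maximal effect; on the % scale 0 is the no-effect control and ±100 the full control effect; nearly all actives have a fitted effect of over 50% in size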
MCF10A rerep: induces DNA re-replication in MCF 10a normal breast cells; 350,000 tested, 2.9% active; Potency, µM (top dose mostly 46.1 µM), without a hit: at the highest dose activity, positive = re-replication, hits mostly activators; AID 624296; MCF 10A DNA re-replication, Hoechst nuclear intensity, 48 h; further: potency means the concentration at half of the fitted maximal effect; % of control where 0% means no effect; nearly all actives have a fitted effect of over 50% in size
BCR signal inh: inhibitors of chronic active B-cell receptor signaling | ABC-DLBCL IkBa-CBG/CBR reporter, luminescence ratio, 4 h | Potency, µM (titrated, usually from 46.1 µM), inactives show at the highest dose activity change, negative = inhibition, most hits filed as inhibitors | 340,000 tested, 0.05% active | AID 493014; active means well fitted inhibition curve with a large enough effect in the signal ratio, with a control signal flat, not every such curve was filed as active; inconclusive means small, poorly fitted or top-dose-only effect, or effect the other way, or a change in a side signal; the % refers to the signal ratio;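 further: potency means the concentration at half of the fitted maximal effect; plate controls were basal doxycycline-induced cells for no effect and cells given 10 µM MG132 for full effect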
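TMD8 ABC-DLBCL cells carrying doxycycline-inducible green luciferase fused to IkappaBalpha plus unfused red luciferase were exposed to compounds (up to 46 uM) for 4 hrs at 37C. Activity came from the overlap-corrected green/red luminescence ratio.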
SW480 rerep: inducers of DNA re-replication in SW480 colon cancer cells | SW480 DNA re-replication, Hoechst DNA content imaging, 48 h | Potency, µM (top dose mostly 46.1 µM), without a hit: at the highest dose re-replication activation, actives largely listed as activators | 340,000 tested, 1.8% active | AID 624297; further: potency means the concentration at half of the fitted maximal effect; % of control where 0% means no effect; nearly all actives have a fitted effect of over 55% in size
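Compounds, transferred as 23 nL by pin tool, were incubated with cells for 48 hr; DNA content per nucleus was then quantified by Hoechst staining and fluorescence plate imaging.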
Numbers without * were called inactive; u = inconclusive; x = not tested or not shown. Unless noted, the call rests on the fitted dose curve; in most records, active means well fitted curve in the direction sought with a large enough effect; inconclusive means small, poorly fitted or top-dose-only effect, or another doubt; inactive means no such curve, though single readings can be large; an effect the other way counts as inactive or inconclusive.

SMILES	RORgamma inh	Giardia kill	VP16 counter	MCF10A rerep	BCR signal inh	SW480 rerep
Cc1cnc(CNc2ncnc3ccc(-c4ccccc4Cl)cc23)cn1	23.0%	x	-2.0%	x	x	x
CCOc1ccc(-c2cc(C(=O)NCc3ccc(OC)cc3)c3c(-c4ccc(F)cc4)[nH]nc3n2)cc1	x	x	x	x	15.5%	x
Cc1ccc2oc(-c3ccc(C)c(NC(=O)Cc4cccs4)c3)nc2c1	17.2%	21.7	1.9%	1.7%	10.3%	-38.4%
O=C(CCN1CCOCC1)c1ccc2c(c1)OCCO2	u	-0.8	3.16µM*	6.51µM*	u	u
COC(=O)C(COC(=O)c1c(F)cccc1F)NC(=O)c1c(F)cccc1F (centres undefined)	-30.2%	-1.0	-15.0%	u	-0.4%	15.2%
CC(C)N(CCCNC(=O)Cn1ncc2c([nH]c3ccccc32)c1=O)Cc1ccccc1	-11.1%	-22.6	-5.3%	5.2%	-11.6%	-3.6%
Cc1cc(Cl)ccc1NC(=S)NCc1ccccc1Cl	5.01µM*	17.3	3.98µM*	26.1%	u	-62.1%
COc1ccc2nc(C)cc(SCC(=O)NNC(=O)COc3ccc(C)cc3)c2c1	-16.8%	6.2	-21.5%	-0.7%	u	-29.1%
OCCC1CN(Cc2cnc(N3CCOCC3)s2)CCN1C1CCCC1 (centres undefined)	26.0%	-9.8	-12.4%	3.1%	u	-17.9%
O=C(NC(=S)Nc1ccc(Br)cc1)C1CCC1	6.31µM*	3.0	7.94µM*	1.9%	u	1.5%
C=CCN(CC=C)C(=S)NC(=O)Cc1cccc2ccccc12	0.199µM*	30.0	0.794µM*	-0.4%	u	0.5%
CCOc1ccc(CCNC(=O)CN2C(=O)c3cccnc3Oc3ccc(Cl)cc32)cc1	1.0%	5.2	-5.2%	u	9.7%	9.1%
CCCCCCCCC1=NCCc2c1[nH]c1ccccc21	-23.5%	-24.5	2.9%	11.6µM*	-8.4%	u
O=C(/C=C/c1c(F)cccc1Cl)N1CCc2ccccc2C1	0.398µM*	12.2	2.2%	5.5%	0.7%	3.5%
CC(=O)C1=C(C)OC(N)=C(C#N)C1c1cc([N+](=O)[O-])ccc1Cl (centres undefined)	-10.0%	-4.5	-9.2%	u	u	3.26µM*
O=C(c1ccccc1)c1ccc(OCC(O)CNCc2ccc(F)cc2)cc1 (centres undefined)	-0.8%	10.8	-5.1%	19.3%	u	4.7%
O=C(CSc1cccc[n+]1[O-])NC(=O)c1ccc(OC(F)F)cc1	-9.9%	11.7	8.4%	6.5%	2.3%	2.0%
O=C1c2ccccc2NC(c2ccc(Cl)cc2Cl)N1O (centres undefined)	3.55µM*	35.6	10µM*	u	-2.7%	u
COc1ccccc1NC(=O)COC(=O)c1ccc([N+](=O)[O-])s1	u	5.9	-3.9%	-14.2%	0.0%	0.6%
COC(=O)c1cnn(-c2ccc(F)cc2F)c1/C=N/NC(N)=S	-83.0%	-1.4	-22.1%	7.2%	u	0.1%
Fc1cccc(NC(=S)NNc2ccccc2)c1	1.26µM*	-10.4	2.24µM*	u	u	u
CC(Sc1nc2cc(Cl)ccc2s1)C(=O)Nc1cccc(S(=O)(=O)N2CCOCC2)c1 (centres undefined)	u	-8.5	-3.0%	u	-8.2%	0.7%
CC(C)(C)OC(=O)NS(=O)(=O)NCc1ccco1	-27.8%	-18.8	4.9%	x	x	x
O=S(=O)(NCc1ccccn1)c1ccccn1	11.2µM*	0.8	-0.9%	-20.6%	-9.4%	-11.3%
CCOC(=O)C1(Cc2ccc(OC)cc2)CCN(C(=O)c2ccc3[nH]ccc3c2)CC1	-0.3%	-2.5	-5.1%	11.6µM*	-23.9%	u
Cc1cccc(N2CN(Cc3ccco3)CNC2=S)c1C	7.08µM*	-1.8	11.2µM*	-3.2%	2.2%	1.1%
